From the supplement of paper PMC11732987, “Enantioselective OTUD7B fragment discovery through chemoproteomics screening and high-throughput optimisation” (Communications Chemistry, 2025)

Tests used:
Experiment in all cases: log2 ratio of Biotin-Ahx-Ub-VS probe labelling (fragment/DMSO); higher = less target engagement (more negative = stronger competition), active = hit call of the paper (q ≤ 0.05, log2 ratio ≤ -1)
Details in all cases: compound concentration: 200 uM; treatment time: 3 h
[1] = biological target: T1, USP19 (UniProt O94966)
T1 sequence (whole entry): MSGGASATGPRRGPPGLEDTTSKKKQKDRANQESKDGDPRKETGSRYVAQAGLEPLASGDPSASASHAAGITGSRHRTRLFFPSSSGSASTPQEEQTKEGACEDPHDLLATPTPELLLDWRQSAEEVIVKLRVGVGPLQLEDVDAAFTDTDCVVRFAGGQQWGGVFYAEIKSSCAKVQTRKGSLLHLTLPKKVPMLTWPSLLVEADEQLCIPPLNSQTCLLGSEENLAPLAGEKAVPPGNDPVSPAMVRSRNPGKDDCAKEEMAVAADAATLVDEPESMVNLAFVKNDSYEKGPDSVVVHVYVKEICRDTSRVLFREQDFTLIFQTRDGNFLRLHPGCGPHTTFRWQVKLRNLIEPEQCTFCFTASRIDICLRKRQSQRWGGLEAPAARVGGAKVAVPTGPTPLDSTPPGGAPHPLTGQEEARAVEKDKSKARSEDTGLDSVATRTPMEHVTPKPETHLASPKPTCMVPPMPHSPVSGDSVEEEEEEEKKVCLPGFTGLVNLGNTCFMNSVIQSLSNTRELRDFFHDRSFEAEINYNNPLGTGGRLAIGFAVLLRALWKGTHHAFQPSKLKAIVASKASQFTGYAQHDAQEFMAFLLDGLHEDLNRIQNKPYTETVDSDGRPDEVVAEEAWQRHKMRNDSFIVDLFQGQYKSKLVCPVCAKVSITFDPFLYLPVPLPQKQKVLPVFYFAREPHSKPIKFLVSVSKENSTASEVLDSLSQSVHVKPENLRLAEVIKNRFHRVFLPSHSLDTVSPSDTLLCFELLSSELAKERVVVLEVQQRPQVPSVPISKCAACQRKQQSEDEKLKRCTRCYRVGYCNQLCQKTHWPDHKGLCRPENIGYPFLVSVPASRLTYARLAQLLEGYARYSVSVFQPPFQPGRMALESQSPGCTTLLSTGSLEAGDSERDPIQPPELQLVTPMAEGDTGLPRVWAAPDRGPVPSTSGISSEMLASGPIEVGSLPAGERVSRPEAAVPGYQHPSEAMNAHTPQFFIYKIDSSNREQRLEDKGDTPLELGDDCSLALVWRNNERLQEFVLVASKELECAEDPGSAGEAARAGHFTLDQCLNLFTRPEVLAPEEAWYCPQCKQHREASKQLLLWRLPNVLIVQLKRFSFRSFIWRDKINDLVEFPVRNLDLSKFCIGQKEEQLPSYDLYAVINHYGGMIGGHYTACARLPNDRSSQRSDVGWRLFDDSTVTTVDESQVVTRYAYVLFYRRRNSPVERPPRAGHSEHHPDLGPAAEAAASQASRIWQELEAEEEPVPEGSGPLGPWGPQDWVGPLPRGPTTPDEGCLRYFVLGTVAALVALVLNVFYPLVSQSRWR
Outline: (§1)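 Fragment (200 µM) or vehicle was incubated for 3 h with triplicate HEK293T lysate samples of 495 µg, which were then treated with Biotin-Ahx-Ub-VS at 0.5 µM final for 1 h. Labelled DUBs were enriched on NeutrAvidin, digested with LysC and trypsin, and analysed by diaPASEF LC-MS/MS. Values are average log2 fragment/vehicle ratios from an unpaired t-test on global-median-normalised Spectronaut label-free quantities, using proteins with ≥2 unique peptides.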

[2] = biological target: T2, USP22 (UniProt Q9UPT9)
T2 sequence (whole entry): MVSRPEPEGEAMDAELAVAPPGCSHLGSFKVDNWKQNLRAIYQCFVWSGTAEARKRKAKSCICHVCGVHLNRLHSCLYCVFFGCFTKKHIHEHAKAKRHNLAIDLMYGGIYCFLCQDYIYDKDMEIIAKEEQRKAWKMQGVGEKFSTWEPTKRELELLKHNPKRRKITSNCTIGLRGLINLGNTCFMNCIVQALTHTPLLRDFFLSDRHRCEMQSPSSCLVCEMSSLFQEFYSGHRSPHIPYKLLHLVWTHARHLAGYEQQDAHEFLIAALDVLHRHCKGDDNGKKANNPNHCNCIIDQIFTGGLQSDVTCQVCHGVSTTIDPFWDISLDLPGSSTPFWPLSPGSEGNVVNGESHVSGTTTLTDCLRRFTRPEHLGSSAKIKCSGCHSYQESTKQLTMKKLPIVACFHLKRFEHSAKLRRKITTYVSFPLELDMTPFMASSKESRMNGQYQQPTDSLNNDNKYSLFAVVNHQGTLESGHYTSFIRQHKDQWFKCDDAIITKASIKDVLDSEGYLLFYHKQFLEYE
Outline: as §1

[3] = biological target: USP24 (UniProt Q9UPU5)
Chain of USP24 (Q9UPU5 whole entry): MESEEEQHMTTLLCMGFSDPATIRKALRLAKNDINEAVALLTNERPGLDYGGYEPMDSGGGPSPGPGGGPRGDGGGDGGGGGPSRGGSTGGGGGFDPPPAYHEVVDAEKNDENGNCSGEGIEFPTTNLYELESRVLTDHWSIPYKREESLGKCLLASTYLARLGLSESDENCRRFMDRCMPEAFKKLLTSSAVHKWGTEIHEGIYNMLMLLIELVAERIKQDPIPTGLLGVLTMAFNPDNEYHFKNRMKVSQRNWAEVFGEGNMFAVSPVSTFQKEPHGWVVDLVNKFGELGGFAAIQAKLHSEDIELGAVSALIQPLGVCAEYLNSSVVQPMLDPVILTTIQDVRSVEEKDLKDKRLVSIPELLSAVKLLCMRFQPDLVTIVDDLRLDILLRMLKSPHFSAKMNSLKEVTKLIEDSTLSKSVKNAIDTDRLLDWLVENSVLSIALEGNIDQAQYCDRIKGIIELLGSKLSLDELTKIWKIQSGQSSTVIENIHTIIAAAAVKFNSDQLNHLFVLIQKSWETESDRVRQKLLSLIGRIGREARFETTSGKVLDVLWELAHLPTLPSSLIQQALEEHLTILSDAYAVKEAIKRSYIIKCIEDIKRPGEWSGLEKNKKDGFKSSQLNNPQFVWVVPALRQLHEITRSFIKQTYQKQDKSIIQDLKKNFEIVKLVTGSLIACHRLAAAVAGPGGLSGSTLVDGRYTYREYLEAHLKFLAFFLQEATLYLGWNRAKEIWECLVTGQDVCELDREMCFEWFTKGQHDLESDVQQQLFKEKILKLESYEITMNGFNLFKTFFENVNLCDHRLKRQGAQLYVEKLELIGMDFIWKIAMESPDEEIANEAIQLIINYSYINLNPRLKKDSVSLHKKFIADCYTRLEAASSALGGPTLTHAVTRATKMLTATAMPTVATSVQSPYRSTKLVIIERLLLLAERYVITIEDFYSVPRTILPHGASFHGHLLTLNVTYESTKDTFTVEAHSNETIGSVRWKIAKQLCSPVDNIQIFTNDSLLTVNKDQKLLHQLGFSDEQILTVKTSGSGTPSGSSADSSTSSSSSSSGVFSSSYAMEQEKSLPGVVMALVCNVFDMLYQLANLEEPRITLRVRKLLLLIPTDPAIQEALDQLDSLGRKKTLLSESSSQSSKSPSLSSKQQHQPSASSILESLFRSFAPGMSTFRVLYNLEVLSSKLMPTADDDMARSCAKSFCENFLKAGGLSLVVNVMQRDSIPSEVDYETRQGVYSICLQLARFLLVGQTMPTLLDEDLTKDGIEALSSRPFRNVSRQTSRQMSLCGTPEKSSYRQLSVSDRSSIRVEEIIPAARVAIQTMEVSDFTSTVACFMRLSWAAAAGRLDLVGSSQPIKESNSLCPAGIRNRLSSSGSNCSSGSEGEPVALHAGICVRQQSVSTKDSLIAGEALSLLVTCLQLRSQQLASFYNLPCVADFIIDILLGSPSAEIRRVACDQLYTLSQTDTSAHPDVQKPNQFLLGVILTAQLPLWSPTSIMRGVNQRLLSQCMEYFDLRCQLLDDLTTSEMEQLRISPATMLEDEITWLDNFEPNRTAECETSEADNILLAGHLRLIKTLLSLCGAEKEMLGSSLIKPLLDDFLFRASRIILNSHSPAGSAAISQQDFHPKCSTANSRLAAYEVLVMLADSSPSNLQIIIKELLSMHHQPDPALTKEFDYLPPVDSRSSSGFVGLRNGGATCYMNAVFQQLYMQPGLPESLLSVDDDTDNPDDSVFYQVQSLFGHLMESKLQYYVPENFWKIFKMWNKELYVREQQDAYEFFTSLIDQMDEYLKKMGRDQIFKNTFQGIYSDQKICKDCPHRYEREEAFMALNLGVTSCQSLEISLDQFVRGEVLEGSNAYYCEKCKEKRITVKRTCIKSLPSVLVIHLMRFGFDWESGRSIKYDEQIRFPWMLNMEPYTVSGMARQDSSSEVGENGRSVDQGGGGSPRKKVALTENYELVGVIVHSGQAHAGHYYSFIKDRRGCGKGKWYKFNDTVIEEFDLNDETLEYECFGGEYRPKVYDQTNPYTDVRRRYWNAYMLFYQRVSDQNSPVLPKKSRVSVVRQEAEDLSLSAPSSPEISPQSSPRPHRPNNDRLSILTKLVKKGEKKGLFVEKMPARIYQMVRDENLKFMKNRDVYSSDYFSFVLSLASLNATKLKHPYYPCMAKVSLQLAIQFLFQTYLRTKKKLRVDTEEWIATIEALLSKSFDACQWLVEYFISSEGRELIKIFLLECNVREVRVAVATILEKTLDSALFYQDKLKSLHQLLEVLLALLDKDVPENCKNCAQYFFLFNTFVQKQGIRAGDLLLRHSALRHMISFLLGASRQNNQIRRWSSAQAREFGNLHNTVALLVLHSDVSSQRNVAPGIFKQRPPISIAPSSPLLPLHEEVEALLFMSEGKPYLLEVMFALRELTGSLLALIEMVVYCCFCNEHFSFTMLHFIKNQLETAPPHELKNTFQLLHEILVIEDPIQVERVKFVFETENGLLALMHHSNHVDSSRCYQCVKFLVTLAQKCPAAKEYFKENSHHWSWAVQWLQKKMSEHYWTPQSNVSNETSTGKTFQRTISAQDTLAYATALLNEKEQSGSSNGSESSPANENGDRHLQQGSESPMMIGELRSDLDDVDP
Outline: as §1

[4] = biological target: T3, USP25 (UniProt Q9UHP3)
T3 sequence (whole entry): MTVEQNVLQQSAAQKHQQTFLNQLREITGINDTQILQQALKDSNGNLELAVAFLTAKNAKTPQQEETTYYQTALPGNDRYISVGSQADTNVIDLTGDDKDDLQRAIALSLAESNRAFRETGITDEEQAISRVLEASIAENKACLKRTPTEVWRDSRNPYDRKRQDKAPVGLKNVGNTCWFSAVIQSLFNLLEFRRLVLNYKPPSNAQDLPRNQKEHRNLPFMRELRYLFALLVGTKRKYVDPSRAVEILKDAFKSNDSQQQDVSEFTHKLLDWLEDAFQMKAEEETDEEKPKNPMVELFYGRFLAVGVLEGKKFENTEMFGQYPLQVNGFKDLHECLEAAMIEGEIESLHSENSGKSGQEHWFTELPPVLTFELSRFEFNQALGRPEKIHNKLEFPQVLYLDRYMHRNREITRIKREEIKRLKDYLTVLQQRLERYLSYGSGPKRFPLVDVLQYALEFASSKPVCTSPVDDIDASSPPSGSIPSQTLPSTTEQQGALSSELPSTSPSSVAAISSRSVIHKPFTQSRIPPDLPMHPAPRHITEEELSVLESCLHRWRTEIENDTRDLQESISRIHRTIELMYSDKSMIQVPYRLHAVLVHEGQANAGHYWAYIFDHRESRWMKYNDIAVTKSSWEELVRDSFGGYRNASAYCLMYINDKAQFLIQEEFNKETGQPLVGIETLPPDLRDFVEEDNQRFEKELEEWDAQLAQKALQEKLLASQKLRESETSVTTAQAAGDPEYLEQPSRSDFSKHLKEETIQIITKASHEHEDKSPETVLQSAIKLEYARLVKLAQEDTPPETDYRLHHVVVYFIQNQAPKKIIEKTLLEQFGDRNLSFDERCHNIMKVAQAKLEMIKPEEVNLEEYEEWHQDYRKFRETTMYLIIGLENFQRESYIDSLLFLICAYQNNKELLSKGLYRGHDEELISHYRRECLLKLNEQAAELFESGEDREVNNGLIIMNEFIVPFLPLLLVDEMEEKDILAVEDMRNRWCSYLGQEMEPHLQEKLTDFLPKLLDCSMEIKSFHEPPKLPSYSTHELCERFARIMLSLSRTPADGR
Outline: as §1

[5] = biological target: T4, USP28 (UniProt Q96RU2)
T4 sequence (whole entry): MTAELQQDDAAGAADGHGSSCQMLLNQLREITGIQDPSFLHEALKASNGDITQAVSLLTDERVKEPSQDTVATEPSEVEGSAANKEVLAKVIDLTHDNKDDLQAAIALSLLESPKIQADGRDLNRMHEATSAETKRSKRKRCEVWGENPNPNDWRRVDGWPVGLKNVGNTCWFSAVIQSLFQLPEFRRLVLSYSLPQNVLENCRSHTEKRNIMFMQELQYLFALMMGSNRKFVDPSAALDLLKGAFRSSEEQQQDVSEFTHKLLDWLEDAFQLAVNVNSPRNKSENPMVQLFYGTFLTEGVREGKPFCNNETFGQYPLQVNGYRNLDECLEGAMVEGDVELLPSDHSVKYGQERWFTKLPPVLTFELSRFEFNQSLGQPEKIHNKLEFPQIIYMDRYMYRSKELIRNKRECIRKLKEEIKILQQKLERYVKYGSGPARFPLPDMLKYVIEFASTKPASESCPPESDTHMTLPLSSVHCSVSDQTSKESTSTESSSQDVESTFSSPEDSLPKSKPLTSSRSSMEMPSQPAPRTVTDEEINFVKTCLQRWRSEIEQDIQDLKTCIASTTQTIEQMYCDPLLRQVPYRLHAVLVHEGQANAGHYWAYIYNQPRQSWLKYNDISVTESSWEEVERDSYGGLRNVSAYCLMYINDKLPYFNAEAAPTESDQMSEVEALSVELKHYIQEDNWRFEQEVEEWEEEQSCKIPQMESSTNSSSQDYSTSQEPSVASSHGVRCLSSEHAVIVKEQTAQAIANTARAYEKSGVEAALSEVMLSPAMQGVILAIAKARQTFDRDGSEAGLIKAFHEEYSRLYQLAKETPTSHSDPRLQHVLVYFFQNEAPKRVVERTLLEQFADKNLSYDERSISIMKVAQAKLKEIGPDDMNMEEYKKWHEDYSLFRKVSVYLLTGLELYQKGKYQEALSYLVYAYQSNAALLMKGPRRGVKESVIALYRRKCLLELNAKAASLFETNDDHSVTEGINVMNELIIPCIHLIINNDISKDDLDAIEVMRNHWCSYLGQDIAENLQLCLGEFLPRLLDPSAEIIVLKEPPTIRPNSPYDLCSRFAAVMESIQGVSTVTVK
Outline: as §1

Measured: log2 ratio of Biotin-Ahx-Ub-VS probe labelling

Cc1cccc(N(CCC#N)C(=O)CCl)c1C
inactive: [1] 0.16 | [2] -0.11 | [3] -0.0767 | [4] 0.00615 | [5] -0.253
